In experiment [1] the target is Pyruvate kinase (Leishmania mexicana) (UniProt Q27686). Description: qHTS Validation Assay for Activators of Leishmania Mexicana Pyruvate Kinase (AID 959). The note with it: purified L. mexicana pyruvate kinase, enzyme activity. Summed up:
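Compounds are tested as eight-point concentration series. Reactions contain 0.2 nM LmPYK E451W, 0.5 mM PEP, 0.1 mM ADP, 7 mM MgCl2 and 50 mM KCl at pH 7.2, run 1 h at room temperature, then read by PKLight luminescence.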

For experiment [2], the target named is Alpha-galactosidase (Coffea arabica) (UniProt Q42656). Description: Counterscreen for Glucocerebrosidase Inhibitors: qHTS Assay for Coffee Bean alpha-Galactosidase at pH 4.5 (AID 957). The note with it: purified coffee bean alpha-galactosidase, fluorogenic substrate; series mostly up to 76.9 µM. Summed up: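 Enzyme is added first (2 nM final), then compounds titrated from 0.7 nM to 77 uM, then 80 uM 4-methylumbelliferyl alpha-D-galactopyranoside; after 20 min at room temperature a pH 10 NaOH/glycine stop precedes fluorescence reading at 365/440 nm.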

A short description of experiment [3]: MultiTox-Fluor Cytotoxicity Assay - LYMP1-003 - Live Cells (AID 962).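 Also: potency is read from the fitted curve at half-maximal effect; cells exposed to compound for 16 hours at 37 °C.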 Particulars: LYMP1-003 lymphoblastoid cells, MultiTox-Fluor live-cell protease fluorescence; series mostly up to 92.2 µM. Summed up: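 Acute cytotoxicity is scored as a drop in live-cell protease activity in human lymphoblastoid LYMP1-003 cells after 16 hr compound exposure at 37 C. AC50 values come from Hill-equation modelling of concentration-response data.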

Experiment [4] is described as follows: Cell Viability - LYMP1-003 - Assay at 40 hr (AID 964). Also: potency is read from the fitted curve at half-maximal effect; nearly all actives have a fitted effect of over 60% in size. The note with it: LYMP1-003 lymphoblastoid viability; series mostly up to 92.2 µM. Summed up: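 Luminescent ATP signal (CellTiter-Glo) served as the viability read-out after 40 hr compound treatment of human lymphoblastoid LYMP1-003 cells at 37 C. Decreases in ATP were fitted with the Hill equation to give AC50.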

Experiment [5] can be described thus: Cell Viability - LYMP2-005 (AID 967). Also: potency is read from the fitted curve at half-maximal effect. Particulars: LYMP2-005 lymphoblastoid cell viability; series mostly up to 92.2 µM. Summed up: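 Steps: seed 2500 LYMP2-005 cells/well, incubate 5 h at 37 C, add compound, incubate 24 h at 37 C, add CellTiter-Glo, wait 30 min at RT, read luminescence. Concentration-response data fitted to Hill equation for AC50.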
Experiment [6] can be described thus: Cell Viability - LYMP2-011 (AID 969). Also: potency is read from the fitted curve at half-maximal effect; nearly all actives have a fitted effect of over 60% in size. Particulars: LYMP2-011 lymphoblastoid cells viability; series mostly up to 92.2 µM. Summed up: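 In this qHTS cytotoxicity format, compounds are tested across concentrations on human lymphoblastoid cells in complete medium for 24 hours at 37 C. Viability is taken as cellular ATP measured by luciferase luminescence.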
Experiment [7] is described as follows: Cell Viability - LYMP2-019 (AID 973). Also: potency is read from the fitted curve at half-maximal effect; nearly all actives have a fitted effect of over 55% in size. The note with it: LYMP2-019 lymphoblastoid cell line viability; series mostly up to 92.2 µM. Summed up:
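Cytotoxicity is scored as a concentration-dependent drop in cellular ATP after cells (2500/well) receive compound for 24 hr at 37 C. Tetraoctylammonium bromide serves as positive control.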

Experiment [8] can be described thus: Cell Viability - LYMP2-021 (AID 974).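 Also: potency is read from the fitted curve at half-maximal effect; compound exposure lasts 24 hours at 37 °C; nearly all actives have a fitted effect of over 55% in size.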 Particulars: LYMP2-021 lymphoblastoid cells viability; series mostly up to 92.2 µM. A digest of the protocol:
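Loss of cellular ATP, measured with a luciferase-based CellTiter-Glo readout, serves as the toxicity signal in human lymphoblastoid cells treated for 24 hours at 37 C. Potency is reported as AC50 from a standard Hill model.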

Experiment [9] can be described thus: Cell Viability - LYMP2-003 (AID 965).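 Also: potency is read from the fitted curve at half-maximal effect; cells exposed to compounds for 24 h before reading; nearly all actives have a fitted effect of over 50% in size.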 Particulars: LYMP2-003 lymphoblastoid cell viability; series mostly up to 92.2 µM. A digest of the protocol:
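CellTiter-Glo luminescence (cellular ATP) after 24 h compound exposure at 37 C in complete medium; 2500 cells/well, 5 h settling beforehand. Concentration-response fitted to standard Hill equation for AC50. Tetraoctylammonium bromide served as positive control.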

Experiment [10] is described as follows: Cell Viability - LYMP2-004 (AID 966). Also: potency is read from the fitted curve at half-maximal effect; nearly all actives have a fitted effect of over 65% in size. Particulars: LYMP2-004 lymphoblastoid cell viability, qHTS; series mostly up to 92.2 µM. Summed up: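 qHTS cytotoxicity: human lymphoblastoid line, 24 hr compound treatment, 37 C, complete medium. Viability read as cellular ATP via luciferase luminescence; tetraoctylammonium bromide served as positive control.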
Experiment [11] is described as follows: Cell Viability - LYMP2-009 (AID 968). Also: potency is read from the fitted curve at half-maximal effect; nearly all actives have a fitted effect of over 55% in size. The note with it: LYMP2-009 lymphoblastoid cell viability; series mostly up to 92.2 µM.
Experiment [12] in a line: Cell Viability - LYMP2-017 (AID 972). Also: potency is read from the fitted curve at half-maximal effect; nearly all actives have a fitted effect of over 55% in size. Particulars: LYMP2-017 lymphoblastoid cell viability; series mostly up to 92.2 µM. A digest of the protocol:
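Cytotoxicity is scored as a concentration-dependent drop in cellular ATP in a human lymphoblastoid line after 24 hr treatment at 37 C. Values are AC50s from Hill-equation modelling.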

Experiment [13] is described as follows: Cell Viability - LYMP2-023 (AID 975). The note with it: LYMP2-023 lymphoblastoid cell viability; series mostly up to 92.2 µM. A digest of the protocol: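 Steps: seed 2500 human lymphoblastoid cells per well, incubate 5 hr at 37 C, add compound for 24 hr at 37 C, add CellTiter-Glo, hold 30 min at room temperature, read luminescence. AC50 derived by Hill modelling.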

Several values for one entry are separate records, joined by “and”; a condition that tells them apart may be missing. Identical values can stand only once. Records with an inconclusive call do not appear. A call without a number means that no potency is given here. Activity calls are given as the source filed them. Calls follow the shape of the dose curve; as a rule, active = well fitted curve in the direction sought with a large enough effect; inconclusive = small, poorly fitted or top-dose-only effect, or another doubt; inactive = no such curve, though single readings can be large; an effect the other way counts as inactive or inconclusive.

Alpha-galactosidase (Coffea arabica), sequence (Q42656 whole entry, looked up): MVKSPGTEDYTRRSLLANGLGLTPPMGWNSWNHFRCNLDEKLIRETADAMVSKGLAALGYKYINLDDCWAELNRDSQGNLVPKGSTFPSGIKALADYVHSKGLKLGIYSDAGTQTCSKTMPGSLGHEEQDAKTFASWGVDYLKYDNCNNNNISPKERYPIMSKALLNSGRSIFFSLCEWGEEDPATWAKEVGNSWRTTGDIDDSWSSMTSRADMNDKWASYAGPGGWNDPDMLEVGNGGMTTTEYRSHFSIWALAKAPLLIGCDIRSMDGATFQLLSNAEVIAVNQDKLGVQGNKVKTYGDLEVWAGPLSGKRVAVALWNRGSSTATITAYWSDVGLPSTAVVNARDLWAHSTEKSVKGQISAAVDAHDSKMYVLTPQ
Pyruvate kinase (Leishmania mexicana), sequence (Q27686 2-499 E452W): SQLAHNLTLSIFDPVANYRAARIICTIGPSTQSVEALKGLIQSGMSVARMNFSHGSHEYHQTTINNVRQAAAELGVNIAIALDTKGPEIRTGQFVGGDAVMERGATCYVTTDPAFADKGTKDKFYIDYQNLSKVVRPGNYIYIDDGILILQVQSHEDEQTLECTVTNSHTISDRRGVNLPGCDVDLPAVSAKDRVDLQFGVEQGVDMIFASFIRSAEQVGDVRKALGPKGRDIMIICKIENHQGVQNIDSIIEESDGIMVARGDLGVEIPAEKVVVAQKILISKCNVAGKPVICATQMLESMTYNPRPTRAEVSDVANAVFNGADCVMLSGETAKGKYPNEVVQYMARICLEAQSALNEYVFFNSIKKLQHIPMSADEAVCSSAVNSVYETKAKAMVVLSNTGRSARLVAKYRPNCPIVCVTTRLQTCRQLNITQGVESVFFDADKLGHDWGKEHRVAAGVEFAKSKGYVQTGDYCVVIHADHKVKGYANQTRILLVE

Consider `CN1C[C@H](CNC(=O)OCc2ccccc2)C[C@@H]2c3cccc4c3c(cn4C)C[C@H]21`, for which the Potency in experiment [1] is 12.6 µM (active). `Nc1nc(N)c2nc(-c3ccccc3)c(N)nc2n1`: the outcome in experiment [2] was inactive. Same read-out and setting: with `Cc1ccc(S(=O)(=O)NC(=O)NN2CCCCCC2)cc1` the entry was “inactive”; with `Clc1ccc2c(c1)C(N1CCNCC1)=Nc1ccccc1O2`, “inactive”. Same read-out and setting: with `CC[N+](C)(C)c1cccc(O)c1` the entry was “inactive”; with `Cn1ccc2cc3c(cc21)CCN3C(=O)Nc1cccnc1`, “inactive”.

`Fc1ccc([C@@H]2CCNC[C@H]2COc2ccc3c(c2)OCO3)cc1`: the call in experiment [2] was inactive. `CCOC(=O)N1CCC(=C2c3ccc(Cl)cc3CCc3cccnc32)CC1`: the compound was classed as inactive in experiment [2]. Same read-out and setting: under `Cc1nc2n(c(=O)c1CCN1CCC(c3noc4cc(F)ccc34)CC1)CCCC2` stands “inactive”; under `CN(C)CCC[C@@]1(c2ccc(F)cc2)OCc2cc(C#N)ccc21`, “inactive”. Same read-out and setting: with `CCN(CC)CCNC(=O)c1cc(Cl)c(N)cc1OC` the entry was “inactive”. The same measure, in the same setting: with `COC(=O)[C@H]1[C@H]2C[C@@H]3c4[nH]c5cc(OC)ccc5c4CCN3C[C@H]2C[C@@H](OC(=O)c2cc(OC)c(OC)c(OC)c2)[C@@H]1OC` the entry was “inactive”; with `Cc1cn[nH]c1`, “inactive”. For the compound `NNCCc1ccccc1`, the compound was classed as inactive in experiment [2]. Still for that read-out and setting: with `CNCCCN1c2ccccc2CCc2ccccc21` the entry was “inactive”; with `CC(C)NCC(O)COc1cccc2[nH]ccc12` (stereo not given), “inactive”. Still for that read-out and setting: with `CC(C)(C)NC(=O)[C@H]1CC[C@H]2[C@@H]3CC[C@H]4NC(=O)C=C[C@]4(C)[C@H]3CC[C@]12C` the entry was “inactive”; with `CN/C(=C\[N+](=O)[O-])NCCSCc1ccc(CN(C)C)o1`, “inactive”. On to `O=C(CCCN1CCC(O)(c2ccc(Cl)cc2)CC1)c1ccc(F)cc1`, for which, in [2], the compound was called inactive. Same read-out and setting: with `COc1ccc(Cc2nccc3cc(OC)c(OC)cc23)cc1OC` the entry was “inactive”; with `COc1ccc(Cl)cc1C(=O)NCCc1ccc(S(=O)(=O)NC(=O)NC2CCCCC2)cc1`, “inactive”.

For `O=c1[nH]cc(F)c(=O)[nH]1`, the outcome in [2] was inactive. On the same count and under the same terms, with `OCCN1CCN(CCCN2c3ccccc3Sc3ccc(Cl)cc32)CC1` the entry was “inactive”; with `O=C(C1CCCCC1)N1CC(=O)N2CCc3ccccc3C2C1` (stereo not given), “inactive”. Same read-out and setting: under `Cc1cn([C@H]2C=C[C@@H](CO)O2)c(=O)[nH]c1=O` stands “inactive”; under `CCCNC(=O)NS(=O)(=O)c1ccc(Cl)cc1`, “inactive”; under `CCCN(CCC)CCc1cccc2c1CC(=O)N2`, “inactive”. Same read-out and setting: under `CN1CCC[C@@H]1CCO[C@](C)(c1ccccc1)c1ccc(Cl)cc1` stands “inactive”; under `Nc1ncn([C@@H]2O[C@H](CO)[C@@H](O)[C@H]2O)c(=O)n1`, “inactive”. Regarding `Cc1cnc(C(=O)NCCc2ccc(S(=O)(=O)NC(=O)NC3CCCCC3)cc2)cn1`, the compound was called inactive in experiment [2]. On the same count and under the same terms, with `NS(=O)(=O)c1cc2c(cc1Cl)NC=NS2(=O)=O` the entry was “inactive”; with `CN(Cc1cnc2nc(N)nc(N)c2n1)c1ccc(C(=O)N[C@@H](CCC(=O)O)C(=O)O)cc1`, “inactive”. For `CC(=O)Oc1ccccc1C(=O)Nc1ncc([N+](=O)[O-])s1`, the Potency was 39.8 µM (active) in experiment [3]; 12.6 µM (active) in experiment [4]; 31.6 µM (active) in experiment [5]; 50.1 µM (active) in experiment [6]; 31.6 µM (active) in experiment [7]; 39.8 µM (active) in experiment [8]. For the compound `Oc1cccc2cccnc12`, the Potency in experiment [4] is 31.6 µM (active) and 39.8 µM (active); in experiment [9] it was 12.6 µM (active); in experiment [10], 15.8 µM (active) and 12.6 µM (active); in experiment [11], 10 µM (active); in [12], 12.6 µM (active) and 10 µM (active); in experiment [7], 10 µM (active). The Potency in [13] was 25.1 µM (active). For the compound `CC(COc1ccccc1)N(CCCl)Cc1ccccc1` (stereo not given), the Potency in experiment [11] was 39.8 µM (active); in experiment [6], 50.1 µM (active); in experiment [12] it was 39.8 µM (active); in experiment [8] it was 50.1 µM (active); in [13], 50.1 µM (active).

Values taken from PubChem BioAssay (NCATS).
